Laboratory results: the supplement of paper PMC9925115
± gives the uncertainty stated by the source.

The compounds below were run on FLX1 (assay: cell viability z-score within plate (CellTiter-Glo), mean of 3 biological replicates; higher = higher viability relative to plate (less growth inhibition)). Settings: 2 µM; time (hr): 120.
Experimental: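 FLX1 fibrolamellar carcinoma cells (DNAJB1-PRKACA fusion), 600 cells/well in 384-well plates, treated with a Selleck kinase inhibitor library (L1200) at 2 uM for 5 days (120 hr); viability by CellTiter-Glo. A z-score was computed within each plate and averaged over three biological replicates.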

Compared with CC(C)(O)CC(=O)NCCn1ccc2ncnc(Nc3ccc(Oc4cccc(C(F)(F)F)c4)c(Cl)c3)c21, CS(=O)(=O)CCNCc1ccc(-c2ccc3ncnc(Nc4ccc(OCc5cccc(F)c5)c(Cl)c4)c3c2)o1 [Lapatinib] is higher in “cell viability z-score within plate” value: -0.891 ± 0.77 for the first, 0.823 ± 0.37 for the second.

Going from Cc1ccc(NC(=O)c2ccc(CN3CCN(C)CC3)cc2)cc1Nc1nc(-c2cccnc2)cs1 [Masitinib (AB1010)] to CCn1c2ccccc2c2cc(Nc3ccnc(NCCCN4CCOCC4)n3)ccc21, the “cell viability z-score within plate” value rises from -1.52 ± 1.2 to 1.38 ± 0.26.

CCn1c(-c2nonc2N)nc2c(C#CC(C)(C)O)ncc(OC[C@H]3CCCNC3)c21 and CC(C)n1nc(-c2cc3cc(O)ccc3[nH]2)c2c(N)ncnc21 [Torkinib (PP242)] are within error of each other in “cell viability z-score within plate” value: -1.24 ± 0.86 for the first, -0.546 ± 0.32 for the second.

Nc1nc(N)c2nc(-c3cccc(O)c3)c(-c3cccc(O)c3)nc2n1 and NCC(=O)Nc1ccc(-n2nc(C(F)(F)F)cc2-c2ccc3c(ccc4ccccc43)c2)cc1 are within error of each other in “cell viability z-score within plate” value: 0.649 ± 0.23 for the first, 0.225 ± 0.2 for the second.

O=C(NC[C@H](O)CO)c1ccncc1Nc1ccc(I)cc1F and O=C(NOC[C@H](O)CO)c1ccc(F)c(F)c1Nc1ccc(I)cc1F are within error of each other in “cell viability z-score within plate” value: -0.968 ± 0.82 for the first, -1.16 ± 0.84 for the second.

First: Cn1sc(=O)n(Cc2ccccc2)c1=O
Second: N#CC(=C(/N)Sc1ccccc1N)/C(C#N)=C(\N)Sc1ccccc1N
The “cell viability z-score within plate” value of the first is higher: 1.12 ± 0.94 for the first, -1.01 ± 0.4 for the second.

Cc1cc(Nc2ncc(Cl)c(Nc3ccccc3S(=O)(=O)C(C)C)n2)c(OC(C)C)cc1C1CCNCC1 [Ceritinib (LDK378)] and COc1ncc(-c2ccc3nccc(-c4ccnnc4)c3c2)cc1NS(=O)(=O)c1ccc(F)cc1F are within error of each other in “cell viability z-score within plate” value: 0.337 ± 0.65 for the first, 0.539 ± 0.32 for the second.
